Test results reported in publication PMC10668032, “Altered binding affinity of SIX1-Q177R correlates with enhanced WNT5A and WNT pathway effector expression in Wilms tumor”.
Whole data set: some 33,000 sequences, median “e-score” near -0.05, cut for the highest 2% near 0.38. This is one part of a sample in which the highest values are shown more often than they occur.

The sequences below were run against T1, SIX1-Q177R homeodomain (human, UniProt Q15475 108-198, Q177R) (assay: universal protein binding microarray; Universal all-10-mer PBM (8x60K, AMADID 030236), 300 nM GST-tagged protein, Alexa Fluor 488 anti-GST; buffer, salt, pH and temperature not stated (as in Berger); high values mean tight binding). Conditions: protein: ivt; tags: N-terminal GST; dsDNA, one strand shown.
T1 sequence: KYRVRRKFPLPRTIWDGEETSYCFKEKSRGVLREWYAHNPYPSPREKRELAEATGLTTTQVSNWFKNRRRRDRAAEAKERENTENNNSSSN
Procedure, shortened: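 Binding of GST-tagged homeodomains is given as 8-mer E-scores from the Universal PBM Analysis Suite. The proteins were produced by in vitro transcription/translation, quantified by anti-GST western blot against a recombinant GST standard curve, and applied in duplicate at 300 nM final concentration to universal 'all 10-mer' protein binding microarrays (8×60K format).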
With CTCGGCAC the binding signal was 0.194 ± 0.0445 E-score.
ACCTCACA showed a binding signal of 0.244 ± 0.00679 E-score.
Sequence CACACTTC has a binding signal of 0.205 ± 0.0263 E-score.
Sequence CGGTGAGA has a binding signal of 0.177 ± 0.0168 E-score.
GTCGAAAC was tested, and the binding signal was 0.182 ± 0.0154 E-score.
With ACACAGTG the binding signal was 0.259 ± 0.0202 E-score.
ACCCGGGC showed a binding signal of 0.199 ± 0.0334 E-score.
Work on CCGCAACA yielded a binding signal of 0.17 ± 0.0293 E-score.
Work on ACCAACTC yielded a binding signal of 0.169 ± 0.01 E-score.
Work on CACTTACG yielded a binding signal of 0.206 ± 0.0274 E-score.
Sequence TATGGACA has a binding signal of 0.167 ± 0.0099 E-score.
In the case of ACCATGGT, the binding signal is reported as 0.2 ± 0.05 E-score.
GAGTGTGA gave a binding signal of 0.29 ± 0.0218 E-score.
With TACACGAA the binding signal was 0.3773 ± 0.000856 E-score.
In the case of CCACACCC, the binding signal is reported as 0.393 ± 0.0374 E-score.
Work on CAGCACCG yielded a binding signal of 0.242 ± 0.0129 E-score.
Sequence GTACACAC has a binding signal of 0.355 ± 0.0185 E-score.
With GGTGCTCA the binding signal was 0.25 ± 0.046 E-score.
In the case of AGTAACAC, the binding signal is reported as 0.424 ± 0.0116 E-score.
Sequence CCCTAGCA has a binding signal of 0.17 ± 0.00574 E-score.
With ACCCGACG the binding signal was 0.208 ± 0.0142 E-score.
For CGGGTACG, the binding signal was 0.182 ± 0.00752 E-score.
Sequence ACGGATAC has a binding signal of 0.28 ± 0.00317 E-score.
Sequence CGATACTA has a binding signal of 0.157 ± 0.00168 E-score.
In the case of TGAACACA, the binding signal is reported as 0.173 ± 0.0727 E-score.
Work on CCTACCCC yielded a binding signal of 0.227 ± 0.00219 E-score.
Sequence CGGGGTCC has a binding signal of 0.241 ± 0.0168 E-score.
Work on AGTGTCAC yielded a binding signal of 0.45 ± 0.00611 E-score.
With GTTCTACA the binding signal was 0.239 ± 0.00598 E-score.
Sequence CCGGTACA has a binding signal of 0.224 ± 0.00738 E-score.
AGGCACCA was tested, and the binding signal was 0.178 ± 0.0251 E-score.
With CACGAGGG the binding signal was 0.189 ± 0.00843 E-score.
With CCCACACC the binding signal was 0.39 ± 0.0401 E-score.
CACCCTAA showed a binding signal of 0.3263 ± 0.00228 E-score.
Sequence ATCTTACA has a binding signal of 0.262 ± 0.0268 E-score.
CGGATCCC gave a binding signal of 0.235 ± 0.023 E-score.
For GTAATCGA, the binding signal was 0.204 ± 0.015 E-score.
Work on CACCTCGA yielded a binding signal of 0.217 ± 0.0155 E-score.
For ACCTGGGG, the binding signal was 0.21 ± 0.0103 E-score.
For CCCGACCC, the binding signal was 0.187 ± 0.0176 E-score.
Sequence ACAACACG has a binding signal of 0.358 ± 0.0104 E-score.
ACACTGAT gave a binding signal of 0.374 ± 0.00694 E-score.
CGTGTCAC gave a binding signal of 0.462 ± 0.0133 E-score.
For ACATACCC, the binding signal was 0.17 ± 0.00441 E-score.
For CCAACACG, the binding signal was 0.377 ± 0.0116 E-score.
Sequence GACGGTGC has a binding signal of 0.175 ± 0.00182 E-score.
AAATACAC showed a binding signal of 0.403 ± 0.0413 E-score.
ATCCGATC gave a binding signal of 0.213 ± 0.0309 E-score.
Sequence CTTCTACA has a binding signal of 0.161 ± 0.0182 E-score.
ACCTTCCT gave a binding signal of 0.264 ± 0.0494 E-score.
ATAATACA was tested, and the binding signal was 0.166 ± 0.023 E-score.
CAAGCACC showed a binding signal of 0.176 ± 0.0183 E-score.
ACACTAAG gave a binding signal of 0.337 ± 0.0137 E-score.
CACCTTCC was tested, and the binding signal was 0.307 ± 0.017 E-score.
In the case of CACCTGCG, the binding signal is reported as 0.26 ± 0.0138 E-score.
Work on CACACCCC yielded a binding signal of 0.402 ± 0.0285 E-score.
CACTGAGG gave a binding signal of 0.227 ± 0.0197 E-score.
ACGCCGAT showed a binding signal of 0.152 ± 0.0158 E-score.
In the case of ACACGGCC, the binding signal is reported as 0.3824 ± 0.0024 E-score.
GAGCGACA was tested, and the binding signal was 0.185 ± 0.0595 E-score.
Work on ACCAGGTA yielded a binding signal of 0.241 ± 0.0242 E-score.
Work on CACCTACA yielded a binding signal of 0.41 ± 0.00505 E-score.
Work on CACGAAAG yielded a binding signal of 0.16 ± 0.0281 E-score.
CACGACAC gave a binding signal of 0.448 ± 0.0167 E-score.
In the case of ACCCCCTA, the binding signal is reported as 0.337 ± 0.0127 E-score.
In the case of GTATCAGA, the binding signal is reported as 0.284 ± 0.0131 E-score.
For ACACGAAC, the binding signal was 0.3433 ± 0.00132 E-score.
With ACACGGTC the binding signal was 0.4128 ± 0.00131 E-score.
With CCAGGTAC the binding signal was 0.2011 ± 0.000495 E-score.
For CACGGTAC, the binding signal was 0.186 ± 0.0635 E-score.
Work on CACTCACC yielded a binding signal of 0.242 ± 0.0149 E-score.
In the case of GGTATCTA, the binding signal is reported as 0.216 ± 0.0361 E-score.
ATGACTCC was tested, and the binding signal was 0.273 ± 0.00839 E-score.
Sequence ACCCGCCC has a binding signal of 0.243 ± 0.0168 E-score.
CGAGGCAA gave a binding signal of 0.186 ± 0.00832 E-score.
For ACTCCGGA, the binding signal was 0.204 ± 0.0189 E-score.
With ACAAACAC the binding signal was 0.379 ± 0.0204 E-score.
Work on AGTGTAGA yielded a binding signal of 0.369 ± 0.0196 E-score.
Work on CAGTCGGG yielded a binding signal of 0.196 ± 0.029 E-score.
Sequence GGGTAGTA has a binding signal of 0.161 ± 0.0206 E-score.
CACCTGCC was tested, and the binding signal was 0.225 ± 0.0171 E-score.
GAGTATCA gave a binding signal of 0.228 ± 0.0455 E-score.
With GTGTCTGA the binding signal was 0.364 ± 0.022 E-score.
Sequence GAATTACA has a binding signal of 0.22 ± 0.0378 E-score.
CCCTACCC was tested, and the binding signal was 0.185 ± 0.00683 E-score.
For AGTGTTGA, the binding signal was 0.318 ± 0.0168 E-score.
